Source: PubChem BioAssay (Tox21)
Records with an inconclusive call do not appear. The source made the active and inactive calls. Unless noted, calls come from the whole dose curve.

Experiments:
[1] = Nuclear factor erythroid 2-related factor 2/antioxidant responsive element (Nrf2/ARE) small molecule agonists: qHTS cell viability counter screen in human keratinocytes (AID 1919968; active = well fitted curve in the direction sought with a large enough effect in the repeat runs; an effect the other way counts as inactive or inconclusive; note: nearly all actives have a fitted effect of over 55% in size)
Procedure, shortened: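 Cells of the KeratinoSens line were plated at 1,500 per well and left for 5 h before compound transfer from DMSO stocks. After a 23 h incubation (37 C, 5% CO2), CellTiter-Fluor was added. Signal was taken as fluorescence intensity 1 h later.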

[2] = Nuclear factor erythroid 2-related factor 2/antioxidant responsive element (Nrf2/ARE) small molecule agonists: luciferase reporter gene qHTS assay in human keratinocytes (AID 1919969); note: nearly all actives have a fitted effect of over 35% in size
[3] = biological target: Gonadotropin-releasing hormone receptor (Homo sapiens) (UniProt P30968); assay: Human gonadotropin-releasing hormone receptor (GnRHR) small molecule agonists, calcium flux assay in GnRHR-HEK293 cells (AID 1920063); note: nearly all actives have a fitted effect of over 35% in size
Procedure, shortened: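 Compounds dissolved in DMSO are pin-transferred onto dye-loaded GnRHR-HEK293 cells, which were seeded 18 h before at 37 C/5% CO2. Calcium signal is read as fluorescence intensity at 1 s intervals for 3 min.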

[4] = biological target: KiSS-1 receptor (Homo sapiens) (UniProt Q969F8); assay: Human kisspeptin (KISS1R) small molecule agonists, calcium flux assay in KISS1R-HEK293 cells (AID 1920064; active = well fitted curve in the direction sought with a large enough effect in the repeat runs; an effect the other way counts as inactive or inconclusive)
Procedure, shortened: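 Cell line: HEK293, stable human KISS1R. Dye loading 1 h at 37 C after 18 h culture. Read: kinetic fluorescence, 480/540 nm, 3 min at 1 s intervals.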

[5] = G protein-coupled receptor (GPCR) small molecule agonists, calcium flux assay: HEK293 wild type cell line counter screen (AID 1920065)
Procedure, shortened: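 Tox21 10K compounds, 15 concentrations each in triplicate, pin-transferred in DMSO onto dye-loaded cells; kinetic read at 480/540 nm for 3 min, 1 s intervals.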

[6] = p53 small molecule agonists, cell-based qHTS assay with rat liver microsomes (AID 1963578)
Procedure, shortened: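 Agonist mode in p53RE-bla reporter cells, with compounds co-incubated 16 h at 37 C alongside 0.5 mg/mL rat liver microsomes and 0.5 mg/mL NADPH (final), followed by a 2 h LiveBLAzer detection step.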

[7] = p53 small molecule agonists, cell-based qHTS assay with human liver microsomes: qHTS cell viability counter screen (AID 1963579); note: nearly all actives have a fitted effect of over 45% in size
Procedure, shortened: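 Metabolically activated exposure: compounds, human liver microsomes and NADPH (0.5 mg/mL final apiece) were added to p53RE-bla cells seeded 5 h earlier, left 16 h at 37 C, and then assessed for viability by CellTiter-Glo luminescence.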

[8] = p53 small molecule agonists, cell-based qHTS assay with rat liver microsomes: qHTS cell viability counter screen (AID 1963580); note: nearly all actives have a fitted effect of over 45% in size
Procedure, shortened: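 Cytotoxicity counter screen: intracellular ATP measured by CellTiter-Glo luminescence in the same wells as the beta-lactamase reporter read, on HCT-116 p53RE-bla cells exposed 16 h at 37 C to compounds with rat liver microsomes and NADPH, each 0.5 mg/mL final.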

[9] = p53 small molecule agonists, cell-based qHTS assay: qHTS cell viability counter screen (AID 1963581); note: nearly all actives have a fitted effect of over 45% in size
Procedure, shortened: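 ATP content measured by luminescence in HCT-116 p53RE-bla cells treated 16 h at 37 C, same wells as the reporter screen.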

[10] = p53 small molecule agonists, cell-based qHTS assay (AID 1963582; active = well fitted activation curve with a large enough effect in the signal ratio in the repeat runs, not every such curve was filed as active; the % refers to the signal ratio)
Procedure, shortened: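 16 h compound exposure (37 C) of p53 response element–bla cells, preceded by 5 h recovery at 37 C/5% CO2; read-out via LiveBLAzer B/G FRET substrate, 2 h RT, fluorescence intensity.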

[11] = biological target: 5-hydroxytryptamine receptor 2A (Homo sapiens) (UniProt P28223); assay: 5-hydroxytryptamine receptor 2A (HTR2A) small molecule antagonists, cell-based qHTS assay (AID 1963586); note: nearly all actives have a fitted effect of over 45% in size
Procedure, shortened: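 CHO cells stably expressing human HTR2A were plated for 18 h at 37 C, then loaded with calcium dye for 1 h. Compounds were preincubated 5 min at room temperature before DOI (4 nM solution) was added. Kinetic fluorescence was read for 3 min.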

[12] = biological target: 5-hydroxytryptamine receptor 2A (Homo sapiens) (UniProt P28223); assay: 5-hydroxytryptamine receptor 2A (HTR2A) small molecule agonists, cell-based qHTS assay (AID 1963587); note: nearly all actives have a fitted effect of over 30% in size
Procedure, shortened: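 CHO cells stably expressing human HTR2A, plated 18 h, loaded with calcium dye 1 h at 37 C. Agonist mode: compounds added and intracellular calcium fluorescence recorded kinetically for 2 min at 1 sec intervals.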

[13] = biological target: Muscarinic acetylcholine receptor M1 (Homo sapiens) (UniProt P11229); assay: Cholinergic receptor muscarinic 1 (CHRM1) small molecule antagonists, cell-based qHTS assay (AID 1963588); note: nearly all actives have a fitted effect of over 40% in size
Procedure, shortened: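 Compounds were tested at 15 concentrations in three independent runs. Dye-loaded CHRM1-CHO cells were exposed 5 min at room temperature before stimulation by acetylcholine added at 50nM. Intracellular calcium was read kinetically on FDSS for 3 min.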

[14] = biological target: Muscarinic acetylcholine receptor M1 (Homo sapiens) (UniProt P11229); assay: Cholinergic receptor muscarinic 1 (CHRM1) small molecule agonists, cell-based qHTS assay (AID 1963589); note: nearly all actives have a fitted effect of over 35% in size
Procedure, shortened: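 Homogeneous fluorescence calcium flux, agonist mode. Human M1-expressing CHO cells; compound dosed at 15 concentrations, three independent runs; signal sampled every 1 sec.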

[15] = cAMP Responsive Elements (CRE) small molecule agonists, cell-based qHTS assay (AID 1963590)
Procedure, shortened: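 HEK 293T cells stably bearing CRE-bla were plated at 2,000 cells per well and rested 18 h. Compounds, positive controls or DMSO were added for 3 h at 37 C. LiveBLAzer B/G substrate was then loaded for 2 h at room temperature.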

[16] = cAMP Responsive Elements (CRE) small molecule antagonists, cell-based qHTS assay (AID 1963591; active = well fitted inhibition curve with a large enough effect in the signal ratio in the repeat runs, not every such curve was filed as active; the % refers to the signal ratio)
Procedure, shortened: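 First, CRE-bla HEK293T cells settled 18 h at 37 C. Next, compound and 0.25 uM final NKH477 were applied for 3 h. Last, LiveBLAzer B/G substrate was loaded for 2 h at room temperature.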

[17] = biological target: Beta-2 adrenergic receptor (Homo sapiens) (UniProt P07550); assay: Adrenergic beta2 receptor (ADRB2) small molecule antagonists, cell-based qHTS assay (AID 1963592); note: series mostly up to about 92 µM; nearly all actives have a fitted effect of over 50% in size
Procedure, shortened: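 Assay format: CHO-ADRB2 cells, 18-20hr seeding at 37C/5% CO2, then compound plus 1nM isoproterenol agonist mix for 0.5hr RT. Homogeneous time-resolved fluorescence cAMP detection after 1hr, expressed as 665/615 nm ratio.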

[18] = biological target: D(2) dopamine receptor (Homo sapiens) (UniProt P14416); assay: Dopamine D2 receptor (DRD2) small molecule agonists, cell-based qHTS assay (AID 1963594); note: nearly all actives have a fitted effect of over 35% in size
Procedure, shortened: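 HEK293 cells stably expressing human DRD2, pre-treated with PDE inhibitor Ro20-1724 (0.1 mM final) and compound 10 min at room temperature, then stimulated with NKH477 (200nM […]) for 30 min. cAMP read by HTRF (665/620 nm).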

[19] = biological target: D(2) dopamine receptor (Homo sapiens) (UniProt P14416); assay: Dopamine D2 receptor (DRD2) small molecule antagonists, cell-based qHTS assay (AID 1963595; active = well fitted inhibition curve with a large enough effect in the signal ratio in the repeat runs, with a control signal flat; the % refers to the signal ratio)
Procedure, shortened: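 In this cell-based antagonist screen, compounds act for 10 min at room temperature before a 30 min challenge with 12 nM quinpirole and 200 nM NKH477. cAMP is quantified by HTRF competition in DRD2-HEK293 cells containing 0.1 mM Ro20-1724.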

[20] = biological target: Beta-2 adrenergic receptor (Homo sapiens) (UniProt P07550); assay: Adrenergic beta2 receptor (ADRB2) small molecule agonists, cell-based qHTS assay (AID 1963593);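 note: CHO cells stably overexpressing human ADRB2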
Procedure, shortened: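 CHO cells stably over-expressing ADRB2 were plated overnight at 37C, then dosed with compounds plus a stimulation mix containing 100uM IBMX and 25uM Ro-20-1724 for 0.5hr at room temperature. cAMP was measured by HTRF competition, 1hr.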

Measured: Potency

5-hydroxytryptamine receptor 2A (Homo sapiens), sequence (P28223 whole entry, looked up): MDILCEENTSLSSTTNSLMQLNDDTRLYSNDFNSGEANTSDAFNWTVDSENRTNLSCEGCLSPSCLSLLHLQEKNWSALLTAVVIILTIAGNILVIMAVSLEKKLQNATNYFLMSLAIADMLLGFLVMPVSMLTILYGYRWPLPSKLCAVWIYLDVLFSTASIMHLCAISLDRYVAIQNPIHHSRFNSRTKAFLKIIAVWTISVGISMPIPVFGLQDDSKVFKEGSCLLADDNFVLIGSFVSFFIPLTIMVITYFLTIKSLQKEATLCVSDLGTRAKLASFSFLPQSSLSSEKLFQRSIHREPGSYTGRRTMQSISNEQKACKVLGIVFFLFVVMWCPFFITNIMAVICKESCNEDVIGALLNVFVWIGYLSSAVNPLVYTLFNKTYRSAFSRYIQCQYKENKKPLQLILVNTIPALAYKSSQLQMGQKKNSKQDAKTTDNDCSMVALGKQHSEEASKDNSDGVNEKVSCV
D(2) dopamine receptor (Homo sapiens), sequence (P14416 whole entry, looked up): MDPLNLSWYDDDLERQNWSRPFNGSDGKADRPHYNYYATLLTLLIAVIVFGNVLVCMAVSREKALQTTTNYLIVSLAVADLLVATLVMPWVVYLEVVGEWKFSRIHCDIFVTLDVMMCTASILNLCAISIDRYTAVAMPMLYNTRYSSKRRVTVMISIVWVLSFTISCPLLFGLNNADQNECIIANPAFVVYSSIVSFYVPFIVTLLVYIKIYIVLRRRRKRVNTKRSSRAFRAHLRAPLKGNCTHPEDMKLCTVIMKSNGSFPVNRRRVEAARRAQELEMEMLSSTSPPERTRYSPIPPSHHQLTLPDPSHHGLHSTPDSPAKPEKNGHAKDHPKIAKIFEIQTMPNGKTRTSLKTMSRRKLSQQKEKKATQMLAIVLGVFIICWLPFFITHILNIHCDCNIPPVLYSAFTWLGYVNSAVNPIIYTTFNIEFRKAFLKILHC
Gonadotropin-releasing hormone receptor (Homo sapiens), sequence (P30968 whole entry, looked up): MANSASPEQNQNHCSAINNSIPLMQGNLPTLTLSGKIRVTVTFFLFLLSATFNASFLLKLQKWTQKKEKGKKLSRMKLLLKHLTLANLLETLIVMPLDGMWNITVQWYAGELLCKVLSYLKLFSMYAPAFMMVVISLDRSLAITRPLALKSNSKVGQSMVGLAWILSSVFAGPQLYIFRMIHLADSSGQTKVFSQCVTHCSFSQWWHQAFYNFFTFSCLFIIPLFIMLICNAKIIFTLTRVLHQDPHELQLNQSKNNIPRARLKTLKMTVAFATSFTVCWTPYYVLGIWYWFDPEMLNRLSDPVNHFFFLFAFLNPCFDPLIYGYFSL
KiSS-1 receptor (Homo sapiens), sequence (Q969F8 whole entry, looked up): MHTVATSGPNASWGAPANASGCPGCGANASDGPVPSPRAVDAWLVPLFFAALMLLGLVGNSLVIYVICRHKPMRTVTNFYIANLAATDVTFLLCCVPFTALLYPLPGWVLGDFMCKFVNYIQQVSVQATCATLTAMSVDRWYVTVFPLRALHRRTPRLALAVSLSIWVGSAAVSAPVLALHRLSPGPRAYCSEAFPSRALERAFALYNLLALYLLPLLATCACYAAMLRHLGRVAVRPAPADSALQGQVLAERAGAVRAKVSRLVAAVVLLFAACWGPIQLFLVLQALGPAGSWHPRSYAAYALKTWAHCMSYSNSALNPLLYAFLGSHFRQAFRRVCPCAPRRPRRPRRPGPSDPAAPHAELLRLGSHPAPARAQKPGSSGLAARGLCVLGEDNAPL
Muscarinic acetylcholine receptor M1 (Homo sapiens), sequence (P11229 whole entry, looked up): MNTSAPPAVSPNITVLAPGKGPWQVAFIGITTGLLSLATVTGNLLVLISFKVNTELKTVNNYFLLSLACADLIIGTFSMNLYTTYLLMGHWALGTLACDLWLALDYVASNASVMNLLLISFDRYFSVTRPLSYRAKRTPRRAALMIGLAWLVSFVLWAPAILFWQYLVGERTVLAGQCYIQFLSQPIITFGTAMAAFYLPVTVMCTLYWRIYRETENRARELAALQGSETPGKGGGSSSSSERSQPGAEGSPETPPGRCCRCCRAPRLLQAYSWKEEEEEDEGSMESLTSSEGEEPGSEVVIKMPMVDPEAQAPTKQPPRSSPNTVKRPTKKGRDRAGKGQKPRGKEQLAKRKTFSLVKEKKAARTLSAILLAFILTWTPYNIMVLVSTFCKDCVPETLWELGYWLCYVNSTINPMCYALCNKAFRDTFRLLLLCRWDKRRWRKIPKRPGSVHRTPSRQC
Beta-2 adrenergic receptor (Homo sapiens), sequence (P07550 whole entry, looked up): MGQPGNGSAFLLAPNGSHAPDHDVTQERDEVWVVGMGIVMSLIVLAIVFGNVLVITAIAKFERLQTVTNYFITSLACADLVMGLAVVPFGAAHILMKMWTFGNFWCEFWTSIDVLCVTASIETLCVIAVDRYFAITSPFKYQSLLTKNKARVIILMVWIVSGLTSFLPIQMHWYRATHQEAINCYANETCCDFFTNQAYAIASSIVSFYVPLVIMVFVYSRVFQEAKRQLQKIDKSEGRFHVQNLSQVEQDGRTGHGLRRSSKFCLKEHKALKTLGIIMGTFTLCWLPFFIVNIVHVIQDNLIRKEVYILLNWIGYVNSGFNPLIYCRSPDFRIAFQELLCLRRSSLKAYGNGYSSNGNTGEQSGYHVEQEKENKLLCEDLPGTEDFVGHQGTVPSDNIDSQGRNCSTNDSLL

O=C=Nc1ccc(Cl)c(Cl)c1
inactive: [1] | [2] | [3] | [4] | [5] | [6] | [7] | [8] | [9] | [10] | [11] | [12] | [13] | [14] | [15] | [16] | [17] | [18] | [19]

CCN(CC)CCNC(=O)COc1ccc(OC)cc1
inactive: [1] | [2] | [3] | [4] | [5] | [6] | [7] | [8] | [9] | [10] | [11] | [13] | [14] | [15] | [16] | [17] | [20] | [18] | [19]

C[C@@H]1C[C@H]2[C@@H]3C[C@H](F)C4=CC(=O)C(Cl)=C[C@]4(C)[C@@]3(F)[C@@H](O)C[C@]2(C)[C@@]1(O)C(=O)CO
inactive: [1] | [2] | [3] | [4] | [5] | [6] | [7] | [8] | [9] | [10] | [11] | [12] | [13] | [14] | [15] | [16] | [17] | [18] | [19]
